Test results published in the supplement of paper PMC6089552.
The whole screen tested about 3,200 compounds, of which about 300 (9.4%) showed activity. This is one part of a sample in which actives are shown more often than they occur.

System: A673/TR/shEF
Assay: cell viability (LOESS-normalised, relative to median of negative controls) (log2 ratio); higher = more viable cells (less compound effect), active = hit call of the paper (over 3 MAD below the median)
Settings: treatment time: 72 h
Procedure, shortened: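 For three days, A673/TR/shEF Ewing sarcoma cells in 384-well plates (1,500 per well) were treated with library compounds at two or more concentrations or with DMSO controls, after doxycycline had been added or withheld 24 h beforehand to induce EWS-FLI1 shRNA knockdown. Viability was read by CellTiter-Glo luminescence on an Envision reader. The data were LOESS-corrected per plate, divided by the median of negative controls and log2-transformed.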

[1] = 0.25 µM, library screen: screen1, EWS-FLI1 expression: high (no doxycycline)
[2] = 0.25 µM, library screen: screen1, EWS-FLI1 expression: low (doxycycline-induced shRNA knockdown)
[3] = 2.5 µM, library screen: screen1, EWS-FLI1 expression: high (no doxycycline)
[4] = 2.5 µM, library screen: screen1, EWS-FLI1 expression: low (doxycycline-induced shRNA knockdown)
[5] = 0.25 µM, library screen: screen2, EWS-FLI1 expression: high (no doxycycline)
[6] = 0.25 µM, library screen: screen2, EWS-FLI1 expression: low (doxycycline-induced shRNA knockdown)
[7] = 2.5 µM, library screen: screen2, EWS-FLI1 expression: high (no doxycycline)
[8] = 2.5 µM, library screen: screen2, EWS-FLI1 expression: low (doxycycline-induced shRNA knockdown)

Measured: cell viability (log2)

C=C[C@H]1CN2CC[C@H]1C[C@@H]2[C@@H](OC(=O)OCC)c1ccnc2ccc(OC)cc12
inactive: [1] 0.12 | [2] 0.082 | [3] 0.173 | [4] 0.169

Brc1ccc(CN2CCNCC2)cc1
inactive: [1] 0.0414 | [2] 0.121 | [3] 0.0626 | [4] 0.0805

C[C@@H](N)[C@@H](O)c1ccccc1
inactive: [1] 0.199 | [2] 0.05 | [3] 0.0838 | [4] 0.0342

O=C(O)COc1ccc(Cl)cc1Cl
inactive: [1] 0.0733 | [2] 0.0542 | [3] 0.0257 | [4] 0.121

Oc1ccc2c3c1O[C@H]1c4oc5ccccc5c4C[C@@]4(O)C(C2)N(CC2CC2)CCC314 (some centres not stated)
inactive: [5] 0.123 | [6] 0.122 | [7] 0.0412 | [8] 0.065

CC(C)(C)c1o[nH]c(=O)c1CC(N)C(=O)O (configuration not stated)
inactive: [5] 0.0947 | [6] 0.0371 | [7] 0.104 | [8] 0.0294

CC[C@@H](C)C(=O)O[C@H]1[C@H](O)[C@H]2[C@@H](CN3C[C@@H](C)CC[C@H]3[C@@]2(C)O)[C@@H]2C[C@]34O[C@]5(O)[C@@H](OC(=O)[C@@](C)(O)[C@@H](C)O)CC[C@@]3(C)[C@@H]5[C@@H](OC(C)=O)[C@@H](OC(C)=O)[C@H]4[C@@]21O
inactive: [1] 0.0432 | [2] 0.0125 | [3] 0.068 | [4] 0.0811

CN1C2CC3CC1[C@H](O)C2O3 (some centres not stated)
inactive: [1] 0.0139 | [2] -0.0209 | [3] 0.0278 | [4] 0.0758

NC(CF)(Cc1cnc[nH]1)C(=O)O (configuration not stated)
inactive: [5] 0.186 | [6] 0.069 | [7] 0.162 | [8] 0.1

CC(=O)O[C@@H]1C[C@H]2C(C)(C)C(=O)C=C[C@]2(C)[C@H]2CC[C@]3(C)C(=CC(=O)O[C@H]3c3ccoc3)[C@@]21C
inactive: [1] 0.03 | [2] 0.143 | [3] 0.0618 | [4] 0.0922

C=C(C)C(=O)/C(=C\C(=O)O)OC
inactive: [1] 0.0761 | [2] 0.0593 | [3] 0.138 | [4] 0.0173

COP(=O)(OC)OC(Br)C(Cl)(Cl)Br (configuration not stated)
inactive: [1] 0.05 | [2] -0.000859 | [3] 0.0787 | [4] 0.115

COc1cc(OC)c(OC)cc1C=O
inactive: [1] 0.0675 | [2] 0.0986 | [3] 0.037 | [4] 0.0609

CN[C@@H](C)[C@H](O)c1ccccc1
inactive: [1] 0.0728 | [2] 0.0797 | [5] 0.178 | [6] 0.073 | [3] 0.233 | [4] 0.0725 | [7] 0.0371 | [8] 0.00703

O=C(O)c1cc[c]([Hg][Cl])cc1
inactive: [5] 0.203 | [6] 0.0774 | [8] 0.0559
active: [7] -0.0791

COc1ccc(C(=O)O)cc1OC
inactive: [1] 0.0171 | [2] 0.0588 | [3] 0.137 | [4] -0.0498

NNCc1cccc(O)c1
inactive: [1] 0.103 | [2] 0.0544 | [5] 0.129 | [6] 0.00623 | [3] 0.142 | [4] 0.142 | [7] 0.151 | [8] 0.0221

NC(Cc1cc(O)c(O)cc1O)C(=O)O (configuration not stated)
inactive: [5] 0.0775 | [6] 0.133 | [7] 0.0832 | [8] 0.2

CC(=O)c1c(O)c(C)c(O)c(Cc2c(O)c3c(c(C(=O)/C=C/c4ccccc4)c2O)OC(C)(C)C=C3)c1O
active: 25 µM, library screen: screen1, EWS-FLI1 expression: high (no doxycycline) -0.306
inactive: 0.025 µM, library screen: screen1, EWS-FLI1 expression: high (no doxycycline) 0.0285 | 0.025 µM, library screen: screen1, EWS-FLI1 expression: low (doxycycline-induced shRNA knockdown) 0.0263 | [1] 0.0889 | [2] 0.0306 | [5] 0.209 | [6] 0.109 | [3] 0.055 | [4] -0.0112 | [7] 0.118 | [8] 0.156 | 25 µM, library screen: screen1, EWS-FLI1 expression: low (doxycycline-induced shRNA knockdown) -0.0436

CC(N)Cc1c[nH]c2ccc(O)cc12 (configuration not stated)
inactive: [5] 0.112 | [6] 0.067 | [7] 0.123 | [8] 0.0164

COc1ccc(C(c2ccc(OC)cc2)C(Cl)(Cl)Cl)cc1
inactive: [1] 0.0772 | [2] 0.0568 | [3] 0.0994 | [4] 0.0877

ClC1=C(Cl)[C@]2(Cl)[C@H]3[C@H]([C@@H]4C=C[C@H]3C4)[C@@]1(Cl)C2(Cl)Cl
inactive: [1] 0.211 | [2] 0.0643 | [3] 0.0733 | [4] 0.136

CCN(CC)C(=O)N[C@@H]1C[C@@H]2c3cccc4[nH]cc(c34)C[C@H]2N(C)C1
inactive: [5] 0.108 | [6] 0.0251 | [7] 0.215 | [8] -0.0279

CCCSP(=O)(OCC)SCCC
inactive: [1] 0.112 | [2] 0.104 | [3] 0.0625 | [4] 0.0939
